Among all 5,500 compounds or so, about 2,000 (36%) were called active. Roughly 18% stayed inconclusive and do not appear here. Cut-off read from the data, not from the text of the source: active = normalized growth mostly below about 0.91 (no sharp cut-off); inconclusive = no clear call, values can overlap the other calls; inactive = mostly above about 0.92. The list shows a part of the results.
Assay: chemical genetic growth profiling, strain panel (AID 1159580);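 note: tested at 20 µM; growth read once vehicle control cultures reached saturation at 30 °C; 1 = growth at the plate median or of vehicle wells; lower values mean less growth of the strain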
Details: growth OD

Measured: normalized growth

CC(=O)N[C@@H](CS)C(=O)O
inactive: S. cerevisiae deletion strains, locus YAL013W, strain DEP1, hits give low values 1 | S. cerevisiae deletion strains, locus YAL021C, strain ccr4, hits give low values 1.02 | S. cerevisiae deletion strains, locus YAL026C, strain drs2, hits give low values 1 | S. cerevisiae deletion strains, locus YAL030W, strain snc1, hits give low values 0.995 | S. cerevisiae deletion strains, locus YBL061C, strain skt5, hits give low values 1.01 | S. cerevisiae deletion strains, locus YBR009C, strain hhf1, hits give low values 1 | S. cerevisiae deletion strains, locus YBR021W, strain FUR4, hits give low values 0.989 | S. cerevisiae deletion strains, locus YBR023C, strain chs3, hits give low values 0.994 | S. cerevisiae deletion strains, locus YBR171W, strain sec66, hits give low values 0.991 | S. cerevisiae deletion strains, locus YBR229C, strain ROT2, hits give low values 1.01 | S. cerevisiae deletion strains, locus YBR231C, strain swc5, hits give low values 1.01 | S. cerevisiae deletion strains, locus YBR279W, strain paf1, hits give low values 1.01 | S. cerevisiae deletion strains, locus YCL011C, strain gbp2, hits give low values 0.997 | S. cerevisiae deletion strains, locus YCL016C, strain dcc1, hits give low values 0.998 | S. cerevisiae deletion strains, locus YCL029C, strain bik1, hits give low values 1.03 | S. cerevisiae deletion strains, locus YCL061C, strain MRC1, hits give low values 0.995 | S. cerevisiae deletion strains, locus YCL069W, strain vba3, hits give low values 1.01 | S. cerevisiae deletion strains, locus YCR088W, strain abp1, hits give low values 1 | S. cerevisiae deletion strains, locus YDL005C, strain med2, hits give low values 0.992 | S. cerevisiae deletion strains, locus YDL035C, strain GPR1, hits give low values 1 | S. cerevisiae deletion strains, locus YDL040C, strain nat1, hits give low values 1.01 | S. cerevisiae deletion strains, locus YDL074C, strain BRE1, hits give low values 1.01 | S. cerevisiae deletion strains, locus YDL101C, strain DUN1, hits give low values 1.01 | S. cerevisiae deletion strains, locus YDL134C, strain PPH21, hits give low values 0.997 | S. cerevisiae deletion strains, locus YDL185W, strain tfp1, hits give low values 1.02 | S. cerevisiae deletion strains, locus YDL192W, strain arf1, hits give low values 1.01 | S. cerevisiae deletion strains, locus YDR001C, strain nth1, hits give low values 0.997 | S. cerevisiae deletion strains, locus YDR069C, strain doa4, hits give low values 1.01 | S. cerevisiae deletion strains, locus YDR101C, strain arx1, hits give low values 1.01 | S. cerevisiae deletion strains, locus YDR137W, strain rgp1, hits give low values 1.02 | S. cerevisiae deletion strains, locus YDR159W, strain sac3, hits give low values 1.01 | S. cerevisiae deletion strains, locus YDR162C, strain NBP2, hits give low values 1.02 | S. cerevisiae deletion strains, locus YDR195W, strain ref2 0.985 | S. cerevisiae deletion strains, locus YDR297W, strain sur2, hits give low values 0.99 | S. cerevisiae deletion strains, locus YDR318W, strain mcm21, hits give low values 1.02 | S. cerevisiae deletion strains, locus YDR334W, strain swr1, hits give low values 1 | S. cerevisiae deletion strains, locus YDR335W, strain msn5, hits give low values 1.01 | S. cerevisiae deletion strains, locus YDR388W, hits give low values 1.02 | S. cerevisiae deletion strains, locus YDR392W, strain spt3, hits give low values 1.02 | S. cerevisiae deletion strains, locus YDR502C, strain sam2, hits give low values 1.01 | S. cerevisiae deletion strains, locus YEL003W, strain gim4, hits give low values 1.01 | S. cerevisiae deletion strains, locus YEL037C, strain rad23, hits give low values 1 | S. cerevisiae deletion strains, locus YEL061C, strain CIN8 (second series), hits give low values 0.988 | S. cerevisiae deletion strains, locus YEL061C, strain CIN8, hits give low values 1.01 | S. cerevisiae deletion strains, locus YER015W, strain faa2, hits give low values 1 | S. cerevisiae deletion strains, locus YER016W, strain bim1, hits give low values 0.995 | S. cerevisiae deletion strains, locus YER110C, hits give low values 1.03 | S. cerevisiae deletion strains, locus YER111C, strain swi4, hits give low values 0.989 | S. cerevisiae deletion strains, locus YER155C, strain BEM2 (second series), hits give low values 1.01 | S. cerevisiae deletion strains, locus YER155C, strain BEM2, hits give low values 1.01 | S. cerevisiae deletion strains, locus YER167W, strain BCK2, hits give low values 1.01 | S. cerevisiae deletion strains, locus YFR010W, strain ubp6, hits give low values 0.983 | S. cerevisiae deletion strains, locus YGL078C, strain dbp3, hits give low values 1.01 | S. cerevisiae deletion strains, locus YGL086W, strain mad1, hits give low values 1.01 | S. cerevisiae deletion strains, locus YGL167C, strain pmr1, hits give low values 0.995 | S. cerevisiae deletion strains, locus YGL173C, strain kem1, hits give low values 1 | S. cerevisiae deletion strains, locus YGL227W, strain vid30, hits give low values 1 | S. cerevisiae deletion strains, locus YGL240W, strain doc1, hits give low values 0.964 | S. cerevisiae deletion strains, locus YGL248W, strain PDE1, hits give low values 1.02 | S. cerevisiae deletion strains, locus YGL253W, strain hxk2, hits give low values 1.02 | S. cerevisiae deletion strains, locus YGR135W, strain pre9, hits give low values 1.02 | S. cerevisiae deletion strains, locus YGR252W, strain gcn5, hits give low values 0.999 | S. cerevisiae deletion strains, locus YHR013C, strain ard1, hits give low values 1.02 | S. cerevisiae deletion strains, locus YHR027C, strain rpn1, hits give low values 1.01 | S. cerevisiae deletion strains, locus YHR030C, strain SLT2, hits give low values 1.01 | S. cerevisiae deletion strains, locus YHR079C, strain IRE1 (second series), hits give low values 1.03 | S. cerevisiae deletion strains, locus YHR094C, strain hxt1, hits give low values 1.01 | S. cerevisiae deletion strains, locus YHR129C, strain ARP1, hits give low values 1.01 | S. cerevisiae deletion strains, locus YHR142W, strain chs7, hits give low values 1.02 | S. cerevisiae deletion strains, locus YHR200W, strain rpn10, hits give low values 1.02 | S. cerevisiae deletion strains, locus YIL066C, strain RNR3, hits give low values 1.02 | S. cerevisiae deletion strains, locus YIL073C, strain SPO22, hits give low values 1.07 | S. cerevisiae deletion strains, locus YIL125W, strain kgd1, hits give low values 1.02 | S. cerevisiae deletion strains, locus YIR030C, strain dcg1, hits give low values 1.01 | S. cerevisiae deletion strains, locus YJL092W, strain hpr5, hits give low values 1.02 | S. cerevisiae deletion strains, locus YJL095W, strain BCK1 (second series), hits give low values 1.01 | S. cerevisiae deletion strains, locus YJL095W, strain BCK1, hits give low values 1.01 | S. cerevisiae deletion strains, locus YJL115W, strain asf1, hits give low values 0.991 | S. cerevisiae deletion strains, locus YJL129C, strain trk1, hits give low values 1 | S. cerevisiae deletion strains, locus YJL134W, strain LCB3, hits give low values 1.01 | S. cerevisiae deletion strains, locus YJL154C, strain vps35, hits give low values 1.01 | S. cerevisiae deletion strains, locus YJL164C, strain tpk1, hits give low values 1 | S. cerevisiae deletion strains, locus YJL166W, strain qcr8, hits give low values 0.985 | S. cerevisiae deletion strains, locus YJL168C, strain set2, hits give low values 1.01 | S. cerevisiae deletion strains, locus YJL187C, strain SWE1 (second series), hits give low values 1.03 | S. cerevisiae deletion strains, locus YJR043C, strain POL32, hits give low values 1 | S. cerevisiae deletion strains, locus YKL009W, strain mrt4, hits give low values 1.04 | S. cerevisiae deletion strains, locus YKL068W, hits give low values 1.01 | S. cerevisiae deletion strains, locus YKL085W, strain MDH1 (second series), hits give low values 1 | S. cerevisiae deletion strains, locus YKL085W, strain MDH1, hits give low values 1 | S. cerevisiae deletion strains, locus YKL160W, strain elf1, hits give low values 0.998 | S. cerevisiae deletion strains, locus YKR001C, strain vps1, hits give low values 1.01 | S. cerevisiae deletion strains, locus YKR026C, strain gcn3, hits give low values 0.991 | S. cerevisiae deletion strains, locus YKR091W, strain srl3, hits give low values 1.01 | S. cerevisiae deletion strains, locus YLL001W, strain dnm1, hits give low values 0.994 | S. cerevisiae deletion strains, locus YLL026W, hits give low values 1.01 | S. cerevisiae deletion strains, locus YLL041C, strain sdh2, hits give low values 1.01 | S. cerevisiae deletion strains, locus YLR027C, strain aat2, hits give low values 1.01 | S. cerevisiae deletion strains, locus YLR039C, strain RIC1, hits give low values 1.02 | S. cerevisiae deletion strains, locus YLR058C, strain SHM2, hits give low values 1.02 | S. cerevisiae deletion strains, locus YLR102C, strain apc9, hits give low values 1.02 | S. cerevisiae deletion strains, locus YLR221C, strain rsa3, hits give low values 1 | S. cerevisiae deletion strains, locus YLR258W, strain gsy2, hits give low values 1.01 | S. cerevisiae deletion strains, locus YLR262C, strain YPT6 (second series), hits give low values 1 | S. cerevisiae deletion strains, locus YLR262C, strain YPT6, hits give low values 1.08 | S. cerevisiae deletion strains, locus YLR268W, strain sec22, hits give low values 1.02 | S. cerevisiae deletion strains, locus YLR320W, strain mms22, hits give low values 1.01 | S. cerevisiae deletion strains, locus YLR330W, strain CHS5, hits give low values 1.01 | S. cerevisiae deletion strains, locus YLR342W, strain FKS1 (second series), hits give low values 0.995 | S. cerevisiae deletion strains, locus YLR342W, strain FKS1, hits give low values 1.01 | S. cerevisiae deletion strains, locus YLR357W, strain rsc2, hits give low values 0.989 | S. cerevisiae deletion strains, locus YLR370C, strain arc18, hits give low values 1.01 | S. cerevisiae deletion strains, locus YLR371W, strain rom2, hits give low values 1.03 | S. cerevisiae deletion strains, locus YLR384C, strain iki3, hits give low values 1.01 | S. cerevisiae deletion strains, locus YLR418C, strain cdc73, hits give low values 1.05 | S. cerevisiae deletion strains, locus YML016C, strain PPZ1, hits give low values 1.01 | S. cerevisiae deletion strains, locus YML032C, strain rad52, hits give low values 1.01 | S. cerevisiae deletion strains, locus YML120C, strain ndi1, hits give low values 0.999 | S. cerevisiae deletion strains, locus YML124C, strain tub3, hits give low values 1.04 | S. cerevisiae deletion strains, locus YMR058W, strain fet3, hits give low values 0.998 | S. cerevisiae deletion strains, locus YMR078C, strain ctf18, hits give low values 1.03 | S. cerevisiae deletion strains, locus YMR125W, strain sto1, hits give low values 1.01 | S. cerevisiae deletion strains, locus YMR129W, hits give low values 0.984 | S. cerevisiae deletion strains, locus YMR205C, strain PFK2, hits give low values 0.995 | S. cerevisiae deletion strains, locus YMR223W, strain ubp8, hits give low values 1.02 | S. cerevisiae deletion strains, locus YMR231W, strain pep5, hits give low values 1 | S. cerevisiae deletion strains, locus YMR263W, strain SAP30, hits give low values 1.01 | S. cerevisiae deletion strains, locus YMR307W, strain GAS1, hits give low values 1.04 | S. cerevisiae deletion strains, locus YNL067W, strain RPL9B, hits give low values 1.03 | S. cerevisiae deletion strains, locus YNL071W, strain lat1, hits give low values 1.02 | S. cerevisiae deletion strains, locus YNL128W, strain TEP1, hits give low values 1.03 | S. cerevisiae deletion strains, locus YNL153C, strain GIM3, hits give low values 1.02 | S. cerevisiae deletion strains, locus YNL209W, strain ssb2, hits give low values 1 | S. cerevisiae deletion strains, locus YNL233W, strain BNI4, hits give low values 1.01 | S. cerevisiae deletion strains, locus YNL248C, strain rpa49, hits give low values 1.08 | S. cerevisiae deletion strains, locus YNL250W, strain rad50, hits give low values 1.01 | S. cerevisiae deletion strains, locus YNL271C, strain bni1, hits give low values 1.03 | S. cerevisiae deletion strains, locus YNL298W, strain CLA4, hits give low values 1.02 | S. cerevisiae deletion strains, locus YNL307C, strain MCK1, hits give low values 1.02 | S. cerevisiae deletion strains, locus YNL322C, strain KRE1 (second series), hits give low values 0.999 | S. cerevisiae deletion strains, locus YNR049C, strain mso1, hits give low values 1 | S. cerevisiae deletion strains, locus YNR052C, strain pop2, hits give low values 1.03 | S. cerevisiae deletion strains, locus YOL006C, strain TOP1, hits give low values 0.995 | S. cerevisiae deletion strains, locus YOL012C, strain htz1 0.978 | S. cerevisiae deletion strains, locus YOL147C, strain pex11, hits give low values 1.02 | S. cerevisiae deletion strains, locus YOR001W, strain rrp6, hits give low values 1.02 | S. cerevisiae deletion strains, locus YOR061W, strain CKA2, hits give low values 1.02 | S. cerevisiae deletion strains, locus YOR069W, strain VPS5, hits give low values 1.01 | S. cerevisiae deletion strains, locus YOR070C, strain gyp1, hits give low values 1 | S. cerevisiae deletion strains, locus YOR080W, strain dia2, hits give low values 0.984 | S. cerevisiae deletion strains, locus YOR083W, strain WHI5, hits give low values 1 | S. cerevisiae deletion strains, locus YOR106W, strain vam3, hits give low values 1.02 | S. cerevisiae deletion strains, locus YOR136W, strain idh2, hits give low values 1.03 | S. cerevisiae deletion strains, locus YOR144C, strain elg1, hits give low values 1.03 | S. cerevisiae deletion strains, locus YOR184W, strain ser1, hits give low values 1.01 | S. cerevisiae deletion strains, locus YOR265W, strain rbl2, hits give low values 1 | S. cerevisiae deletion strains, locus YOR270C, strain vph1, hits give low values 1.04 | S. cerevisiae deletion strains, locus YOR290C, strain snf2, hits give low values 0.994 | S. cerevisiae deletion strains, locus YOR316C, strain cot1, hits give low values 1.02 | S. cerevisiae deletion strains, locus YPL051W, strain arl3, hits give low values 1.01 | S. cerevisiae deletion strains, locus YPL078C, strain atp4, hits give low values 0.992 | S. cerevisiae deletion strains, locus YPL106C, strain sse1, hits give low values 0.988 | S. cerevisiae deletion strains, locus YPL240C, strain hsp82, hits give low values 0.999 | S. cerevisiae deletion strains, locus YPR119W, strain clb2, hits give low values 1.02 | S. cerevisiae deletion strains, locus YPR141C, strain kar3, hits give low values 1.03 | S. cerevisiae deletion strains, locus YPR163C, strain tif3, hits give low values 1.03 | S. cerevisiae deletion strains, locus YPR167C, strain met16, hits give low values 1.06 | S. cerevisiae deletion strains, strain wtn01, hits give low values 1.01 | S. cerevisiae strains, strain wild type, hits give low values 1.01
